# Data from PubChem BioAssay AID748 (Sanford-Burnham Center for Chemical Genomics, 2007).
# About 100 (0.1%) of roughly 96,000 compounds were called active. The entries come from a sample that favours actives as a whole. Measured potencies and affinities stand elsewhere. Unmarked numbers belong to inactive results.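 The calls were made as follows: active = displacement above 50% at 20 µM plus a fluorescence interference ratio under 1.5; inactive = the rest.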
# Target: Bcl-2-like protein 10 (Homo sapiens) (UniProt Q9HD36)
# Assay: displacers of TR3 peptide from Bcl-B, primary screen, selectivity assay for Bfl-1 inhibitor project, biochemical, fluorescence polarization, FITC-TR3 peptide (AID 748);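 also: plate controls were wells without compound for no effect and wells lacking Bcl-B protein for full effect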
# Settings: FP displacement of FITC-TR3 peptide from Bcl-B; at 20 µM; active compounds read high
row,SMILES,displacement
1,O=c1cccc2n1CC1CC2CN(C(c2ccccc2)c2sc3ncnn3c2O)C1 (stereo not given),-0.3%
2,ClC1=CCC2CN(CCN3CCCCC3)CC2C1 (stereo not given),67.7% (active)
3,CCC(=NCC1CCCO1)c1c(O)n(-c2ccc(Cl)cc2)c(=O)[nH]c1=O (stereo not given),-1.5%
4,O=C1OCCN1P(=O)(c1ccccc1)c1ccccc1,-1.2%
5,COc1ccc(C(=O)C2(C)N(O)C(C)C(c3cccs3)=[N+]2[O-])cc1 (stereo not given),-5.6%
